Source: PubChem BioAssay (NCATS)
Records with an inconclusive call do not appear. The source made the active and inactive calls. Calls follow the shape of the full dose curve.

molecular target: Thyroid hormone receptor beta (Homo sapiens) (UniProt P10828); experiment: qHTS assay for small molecule agonists of thyroid hormone receptor beta signaling (AID 588545); conditions: TR-UAS-bla GripTite HEK 293, beta-lactamase ratio, agonist mode, 18 h, percent of T3 response, DMSO as zero; series mostly up to 76.7 µM
Sequence (P10828 whole entry, looked up): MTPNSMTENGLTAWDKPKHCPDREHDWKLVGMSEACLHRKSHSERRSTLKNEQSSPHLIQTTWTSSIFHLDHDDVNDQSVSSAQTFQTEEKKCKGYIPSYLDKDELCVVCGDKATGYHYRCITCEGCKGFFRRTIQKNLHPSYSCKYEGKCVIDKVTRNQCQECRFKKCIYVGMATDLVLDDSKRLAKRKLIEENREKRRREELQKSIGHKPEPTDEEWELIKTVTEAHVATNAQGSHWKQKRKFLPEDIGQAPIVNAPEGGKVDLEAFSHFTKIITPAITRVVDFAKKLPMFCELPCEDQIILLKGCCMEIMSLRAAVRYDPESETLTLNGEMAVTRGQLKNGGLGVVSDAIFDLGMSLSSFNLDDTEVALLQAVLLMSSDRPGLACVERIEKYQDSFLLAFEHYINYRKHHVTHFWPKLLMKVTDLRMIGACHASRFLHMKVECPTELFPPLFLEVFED
Excerpt: NIH Chemical Genomics Center [NCGC]
U.S. Environmental Protection Agency [EPA]
National Institutes of Environmental Health Sciences [NIEHS]
National Toxicology Program [NTP]
Thyroid hormone receptor (TR) belongs to nuclear hormone receptor superfamily. There are two subtypes for TR: TR-alpha and TR-beta. TR-beta plays a major role in regulating plasma cholesterol levels and it mediates the biological activities of thyroid hormone. Screening environmental chemicals on TR-beta signaling will provide important information for the mechanism of compound action.
NCGC Assay Protocol Summary
Using a beta-lactamase reporter-gene under control of the TR response element, a cell-based assay [GeneBLAzer TR-UAS-bla-GripTite assay developed by Invitrogen] was used to measure TR-beta signaling in agonist mode. TR-UAS-bla-GripTite HEK 293 cells were used with assay medium containing 2% charcoal/dextran FBS, 0.1 mM NEAA and 1 mM sodium pyruvate. The assay was performed in clear bottom black Greiner 1536-well plates. T3 was used as a positive control in the screen. Library compounds were measured for their ability to stimulate the reporter gene activity. Compounds were screened in a titration series in 1536-well format. The fluorescence intensity (405 nm excitation, 460/530 nm emission) was measured using an EnVision plate reader. Data was normalized relative to T3 control (10 nM, 100%), and DMSO only wells (basal, 0%). Concentration-response titration points for each compound were fitted to the Hill equation yielding concentrations of half-maximal stimulation (EC50) and maximal response (efficacy) values.
qHTS protocol for TR-beta beta-lactamase assay in agonist mode
[Step] [Parameter] [Value] [Description]
1. Reagent; 6 uL; 2500 cells/well
2. Incubation; 37 C for 4 hrs
- Dose response; start 3.8 uM, 1:3 dilutions, duplicates in first column
- Two columns of each 10 and 0.4 nM (finals) concentrations.
5. Incubation; 37 C for 18 hrs
6. Detection reagent; 1 uL of CCF4-dye
7. Incubation; RT for 2 hrs
8. Detection; Fluorescence; Envision plate reader

SMILES | outcome
CCCCOCCOCCOCCCC | inactive
CCCCC(CC)CNCC(CC)CCCC (stereo not given) | inactive
CCC=O | inactive
O=Cc1ccc(CO)o1 | inactive
Cc1cccc(C(=O)O)c1 | inactive
CCCCC/C=C/C=C/C=O | inactive
C1CCCC1 | inactive
O=C(O)CCSSCCC(=O)O | inactive
O=C(O)c1ccccc1[N+](=O)[O-] | inactive
C=Cc1ccccn1 | inactive
O=[N+]([O-])c1ccc(CCO)cc1 | inactive
CCOC(=O)OCC | inactive
C[C@@H]1CC2(OC3C[C@@]4(C)C5=CC[C@H]6C(C)(C)C(O[C@@H]7OC[C@@H](O)[C@H](O)[C@H]7O)CC[C@@]67C[C@@]57CC[C@]4(C)C31)OC(O)C1(C)OC21 (stereo not given in full) | inactive
CC(=C/C=C/C(C)=C/C=C/C=C(C)/C=C/C=C(C)/C=C/C(=O)O)/C=C/C(=O)O | inactive
CCCC(C)CO (stereo not given) | inactive
CCC(C)(C)C(=O)O | inactive
CC/C=C/C#N | inactive
O=[N+]([O-])c1ccccc1CCO | inactive
CC(C)N(C)C | inactive
COc1ccccc1[N+](=O)[O-] | inactive

SMILES | outcome
Cc1ccc2cccnc2c1 | inactive
FC(F)(F)c1cccc(Cl)c1 | inactive
CCCCC(CC)COC(=O)CCCCC(=O)OCC(CC)CCCC (stereo not given) | inactive
C=CCOC(=O)CCCCCCCC | inactive
CC1CCC2CC1C2(C)C (stereo not given) | inactive
O=C(O)CNC(=O)c1ccc(CO)o1 | inactive
O=[N+]([O-])c1cccc(C(F)(F)F)c1 | inactive
Cc1cccc2sc(N)nc12 | inactive
Cc1ccc(C(C)(C)C)cc1 | inactive
Cc1ccc2ncccc2c1 | inactive
Cc1ccc(C(=O)O)cc1 | inactive
C[C@@H]1O[C@@H](O[C@@H]2[C@@H](O)[C@H](OCCc3ccc(O)c(O)c3)O[C@H](CO[C@@H]3O[C@H](CO)[C@@H](O)[C@H](O)[C@H]3O)[C@H]2OC(=O)/C=C/c2ccc(O)c(O)c2)[C@H](O)[C@H](O)[C@H]1O | inactive
C=C(C)C(N)=O | inactive
Cc1nc2ccc(Cl)cc2[nH]1 | inactive
O=[N+]([O-])c1ccc2nc[nH]c2c1 | inactive
CC(C)N=C=NC(C)C | inactive
COCCOC(=O)c1ccccc1C(=O)OCCOC | inactive
COc1ccc(N)c(C)c1 | inactive
Nc1cccc(C(F)(F)F)c1 | inactive
CCOCC(=O)O | inactive
